PubChem BioAssay AID1159580 (chemical genetic matrix, 2015)
Values joined by “and” are separate entries in the source; they are usually repeats but may differ in a detail not shown here. Identical values can stand only once. In all, about 5,500 compounds went through this assay and about 2,000 (36%) were called active. About 18% were inconclusive and are not listed. Rule as the data show it: active = normalized growth mostly below about 0.91 (no sharp cut-off); inconclusive = no clear call, values can overlap the other calls; inactive = mostly above about 0.92. The list shows a part of the results.

Experiment: chemical genetic growth profiling, strain panel (AID 1159580);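 also: tested at 20 µM; growth read once vehicle control cultures reached saturation at 30 °C; 1 = growth at the plate median or of vehicle wells; lower values mean less growth of the strain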
Conditions: S. cerevisiae deletion strains, growth OD

Measured: normalized growth

CC(=O)O[C@H]1C(=O)[C@@]2(C)C([C@H](OC(=O)c3ccccc3)[C@]3(O)C[C@H](OC(=O)[C@H](O)[C@@H](NC(=O)c4ccccc4)c4ccccc4)C(C)=C1C3(C)C)[C@]1(OC(C)=O)CO[C@@H]1C[C@@H]2O (stereo partly specified)
inactive: locus YAL013W, strain DEP1, hits give low values 1.08 | locus YAL021C, strain ccr4, hits give low values 0.995 | locus YAL026C, strain drs2, hits give low values 0.979 | locus YAL030W, strain snc1, hits give low values 1 | locus YBL061C, strain skt5, hits give low values 1.01 | locus YBR009C, strain hhf1, hits give low values 0.989 | locus YBR021W, strain FUR4, hits give low values 1.05 | locus YBR023C, strain chs3, hits give low values 1.01 | locus YBR171W, strain sec66, hits give low values 0.991 | locus YBR229C, strain ROT2, hits give low values 1.02 | locus YBR231C, strain swc5, hits give low values 1.02 | locus YBR279W, strain paf1, hits give low values 0.994 | locus YCL011C, strain gbp2, hits give low values 1.02 | locus YCL016C, strain dcc1, hits give low values 1.04 | locus YCL029C, strain bik1, hits give low values 1.05 | locus YCL061C, strain MRC1, hits give low values 1.01 | locus YCL069W, strain vba3, hits give low values 1.01 | locus YCR088W, strain abp1, hits give low values 1 | locus YDL005C, strain med2, hits give low values 1 | locus YDL035C, strain GPR1, hits give low values 1.06 | locus YDL040C, strain nat1, hits give low values 1 | locus YDL074C, strain BRE1, hits give low values 1.05 | locus YDL101C, strain DUN1, hits give low values 1.03 | locus YDL134C, strain PPH21, hits give low values 1.03 | locus YDL185W, strain tfp1, hits give low values 0.936 | locus YDR001C, strain nth1, hits give low values 1.02 | locus YDR069C, strain doa4, hits give low values 0.975 | locus YDR101C, strain arx1, hits give low values 1.07 | locus YDR137W, strain rgp1, hits give low values 1.02 | locus YDR150W, strain NUM1, hits give low values 1.03 | locus YDR159W, strain sac3, hits give low values 0.975 | locus YDR162C, strain NBP2, hits give low values 1.04 | locus YDR195W, strain ref2 0.994 | locus YDR297W, strain sur2, hits give low values 0.996 | locus YDR318W, strain mcm21, hits give low values 1.07 | locus YDR334W, strain swr1, hits give low values 1 | locus YDR335W, strain msn5, hits give low values 1 | locus YDR388W, hits give low values 1.06 | locus YDR392W, strain spt3, hits give low values 0.79 | locus YEL003W, strain gim4, hits give low values 0.979 | locus YEL037C, strain rad23, hits give low values 1.02 | locus YEL061C, strain CIN8 (second series), hits give low values 0.989 | locus YEL061C, strain CIN8, hits give low values 1.05 | locus YER015W, strain faa2, hits give low values 0.997 | locus YER016W, strain bim1, hits give low values 1.01 | locus YER110C, hits give low values 1.1 | locus YER111C, strain swi4, hits give low values 1.02 | locus YER155C, strain BEM2, hits give low values 1.03 | locus YER167W, strain BCK2, hits give low values 1.04 | locus YFR010W, strain ubp6, hits give low values 0.988 | locus YGL078C, strain dbp3, hits give low values 1.02 | locus YGL086W, strain mad1, hits give low values 0.944 | locus YGL167C, strain pmr1, hits give low values 0.994 | locus YGL173C, strain kem1, hits give low values 1 | locus YGL227W, strain vid30, hits give low values 1.02 | locus YGL240W, strain doc1, hits give low values 0.968 | locus YGL248W, strain PDE1, hits give low values 1.03 | locus YGL253W, strain hxk2, hits give low values 0.95 | locus YGR078C, strain PAC10, hits give low values 1.04 | locus YGR135W, strain pre9, hits give low values 1.05 | locus YGR229C, strain SMI1, hits give low values 1.13 | locus YGR252W, strain gcn5, hits give low values 1.13 | locus YHR013C, strain ard1, hits give low values 0.991 | locus YHR027C, strain rpn1, hits give low values 0.988 | locus YHR030C, strain SLT2, hits give low values 1.03 and 0.96 | locus YHR079C, strain IRE1 (second series), hits give low values 1.03 | locus YHR079C, strain IRE1, hits give low values 1 | locus YHR094C, strain hxt1, hits give low values 1.05 | locus YHR129C, strain ARP1, hits give low values 1.03 | locus YHR142W, strain chs7, hits give low values 1 | locus YIL066C, strain RNR3, hits give low values 1.03 | locus YIL073C, strain SPO22, hits give low values 1.04 | locus YIL125W, strain kgd1, hits give low values 1.06 | locus YJL092W, strain hpr5, hits give low values 1.01 | locus YJL095W, strain BCK1 (second series), hits give low values 1 | locus YJL095W, strain BCK1, hits give low values 1.03 and 0.973 | locus YJL115W, strain asf1, hits give low values 1.01 | locus YJL129C, strain trk1, hits give low values 0.992 | locus YJL134W, strain LCB3, hits give low values 1.03 | locus YJL154C, strain vps35, hits give low values 1 | locus YJL164C, strain tpk1, hits give low values 0.969 | locus YJL166W, strain qcr8, hits give low values 1.01 | locus YJL187C, strain SWE1 (second series), hits give low values 1.03 | locus YJL187C, strain SWE1, hits give low values 0.986 | locus YJR043C, strain POL32, hits give low values 1.06
active: locus YDL192W, strain arf1, hits give low values 1.14 [resistant] | locus YDR502C, strain sam2, hits give low values 1.16 [resistant] | locus YER155C, strain BEM2 (second series), hits give low values 0.824 | locus YHR200W, strain rpn10, hits give low values 1.17 [resistant] | locus YIR030C, strain dcg1, hits give low values 1.09 [resistant] | locus YJL168C, strain set2, hits give low values 1.07 [resistant]
